These results are taken from PubChem BioAssay (NCI).

Assay [1] is described as follows: NCI Yeast Anticancer Drug Screen. Data for the rad50 strain (AID 155).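 Also: 0% = growth of vehicle-only cultures of the same strain.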 To be noted: S. cerevisiae rad50 strain growth inhibition, active compounds read high. The gist of the method: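 Readout: growth inhibition relative to vehicle-treated cultures. Compound exposure was carried out in a genetically defined yeast strain deficient in DNA damage repair.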
Assay [2] can be described thus: NCI Yeast Anticancer Drug Screen. Data for the mec2-1 strain (AID 157). To be noted: S. cerevisiae mec2-1 strain, active compounds read high. The gist of the method: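 Using mec2-1 yeast: add compound, measure growth, express inhibition versus vehicle-treated cultures.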
A short description of assay [3]: NCI Yeast Anticancer Drug Screen. Data for the sgs1 mgt1 strain (AID 161).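 Also: 0% = growth of cultures given vehicle only.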 To be noted: S. cerevisiae sgs1 mgt1 strain, active compounds read high. In a few lines:
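This yeast growth screen uses a strain with defined DNA-repair lesions; compound-treated growth is compared with vehicle-treated growth.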

A short description of assay [4]: NCI Yeast Anticancer Drug Screen. Data for the cln2 rad14 strain (AID 165).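 Also: 0% = growth equal to vehicle treated cultures.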 Particulars: S. cerevisiae cln2 rad14 strain, active compounds read high. In a few lines: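 Yeast strain cln2 rad14, bearing defects in cell cycle control and DNA repair, serves as the test system; values reflect growth inhibition compared with vehicle.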
A short description of assay [5]: NCI Yeast Anticancer Drug Screen. Data for the bub3 strain (AID 167). Particulars: S. cerevisiae bub3 mutant strain, active compounds read high. In a few lines: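 Readout: yeast growth inhibition, expressed relative to vehicle-only wells. The test organism is a mutant strain from a panel with lesions in DNA repair or checkpoint genes.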
The nature of assay [6]: NCI Yeast Anticancer Drug Screen. Data for the mlh1 rad18 strain (AID 175). Particulars: S. cerevisiae mlh1 rad18 strain growth inhibition, active compounds read high. The gist of the method: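 Steps: expose repair-defective yeast to compound; measure growth; express inhibition against vehicle-treated controls.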
The mark [7] stands for this setting: at 5.0 µM (retest, dose inferred, filed as 0.5).
Setting [8] is: at 50.0 µM (retest, dose inferred, filed as 5.0).

This is part of a sample that, as a whole, favours compounds with a hit. Of some 79,000 tested, about 15% had one in any assay. A number with no mark means an inactive call. Active and inactive are the calls of the source. Rule as the data show it: active = growth inhibition above about 70%; inactive = the rest.

In the case of `Cc1ccc(N2C(=O)CCSC2=S)cc1C`, the growth inhibition in assay [1] (setting [7]) is -1%; in assay [1] (setting [8]) it was 87% (active); in assay [1] (at 50.0 µM), 97.2% (active); in assay [2] (setting [7]), 0%; in assay [2] (setting [8]), 35%; in assay [2] (at 50.0 µM) it was 80.5% (active). The growth inhibition in assay [3] (setting [7]) is 4%; in assay [3] (setting [8]), 96% (active); in assay [3] (at 50.0 µM), 98.3% (active); in assay [4] (setting [7]) it was -2%; in assay [4] (setting [8]) it was 32%; in assay [4] (at 50.0 µM), 38.9%. Also, the growth inhibition in assay [5] (setting [7]) is -5%; in assay [5] (setting [8]), 77% (active); in assay [5] (at 50.0 µM), 68.7%; in assay [6] (setting [7]), -2%; in assay [6] (setting [8]), 98% (active); in assay [6] (at 50.0 µM), 95.4% (active).

Turning to `CN(C)CCOc1cc2c(c3ccccc13)-c1ccccc1C2=O`, the growth inhibition in assay [1] (setting [7]) was 93% (active); in assay [1] (setting [8]), 99% (active); in assay [1] (at 50.0 µM) it was 99.7% (active); in assay [2] (setting [7]), 14%; in assay [2] (setting [8]) it was 99% (active); in assay [2] (at 50.0 µM), 99.3% (active). Also, the growth inhibition in assay [3] (setting [7]) is 20%; in assay [3] (setting [8]), 100% (active); in assay [3] (at 50.0 µM), 99.4% (active); in assay [4] (setting [7]), 12%; in assay [4] (setting [8]), 96% (active); in assay [4] (at 50.0 µM), 99% (active). In addition, the growth inhibition in assay [5] (setting [7]) is 6%; in assay [5] (setting [8]), 99% (active); in assay [5] (at 50.0 µM), 99.6% (active); in assay [6] (setting [7]), 21%; in assay [6] (setting [8]), 100% (active); in assay [6] (at 50.0 µM), 99.1% (active).

On to `CCCCCCCCCCCC[n+]1ccc(C#N)cc1`, for which the growth inhibition was 27% in assay [1] (setting [7]); 81% (active) in assay [1] (setting [8]); 99.2% (active) in assay [1] (at 50.0 µM); 30% in assay [2] (setting [7]); 98% (active) in assay [2] (setting [8]); 95.9% (active) in assay [2] (at 50.0 µM). The growth inhibition is 28% in assay [3] (setting [7]); 97% (active) in assay [3] (setting [8]); -5.4% in assay [3] (at 50.0 µM); 26% in assay [4] (setting [7]); 78% (active) in assay [4] (setting [8]); 84.4% (active) in assay [4] (at 50.0 µM). For the same compound, the growth inhibition in assay [5] (setting [7]) is 34%; in assay [5] (setting [8]), 92% (active); in assay [5] (at 50.0 µM), 47.8%; in assay [6] (setting [7]), 16%; in assay [6] (setting [8]), 92% (active); in assay [6] (at 50.0 µM), 99.5% (active).

With `CCCCCCCCCCCCc1ccc(S(=O)(=O)O)cc1.[Zn+2]`, the growth inhibition was -2% in assay [1] (setting [7]); 55% in assay [1] (setting [8]); 78.4% (active) in assay [1] (at 50.0 µM); 19% in assay [2] (setting [7]); 27% in assay [2] (setting [8]); 13.2% in assay [2] (at 50.0 µM). The growth inhibition in assay [3] (setting [7]) is -4%; in assay [3] (setting [8]), 59%; in assay [3] (at 50.0 µM), 75.3% (active); in assay [4] (setting [7]), 3%; in assay [4] (setting [8]), 38%; in assay [4] (at 50.0 µM), -49%. The growth inhibition is -8% in assay [5] (setting [7]); 35% in assay [5] (setting [8]); 6.15% in assay [5] (at 50.0 µM); -2% in assay [6] (setting [7]); 71% (active) in assay [6] (setting [8]); 30.1% in assay [6] (at 50.0 µM).

As for `CCOC(=O)C1=C(N)OC(c2ccccc2)=C(C#N)C1c1ccc(C)cc1` (stereo not given), the growth inhibition in assay [1] (setting [7]) was 8%; in assay [1] (setting [8]), 90% (active); in assay [1] (at 50.0 µM), 96.1% (active); in assay [2] (setting [7]), 4%; in assay [2] (setting [8]) it was 91% (active); in assay [2] (at 50.0 µM), 97% (active). The growth inhibition was 11% in assay [3] (setting [7]); 92% (active) in assay [3] (setting [8]); 97.3% (active) in assay [3] (at 50.0 µM); 0% in assay [4] (setting [7]); 86% (active) in assay [4] (setting [8]); 96.6% (active) in assay [4] (at 50.0 µM). Also, the growth inhibition in assay [5] (setting [7]) is -4%; in assay [5] (setting [8]) it was 87% (active); in assay [5] (at 50.0 µM), 96.3% (active); in assay [6] (setting [7]), 3%; in assay [6] (setting [8]), 90% (active); in assay [6] (at 50.0 µM), 96.5% (active).
